# Experimental data reported in PubChem BioAssay (NCATS).
# Inconclusive results are not listed. A call without a number means that no potency is given here. Activity calls are given as the source filed them. Calls come from the whole dose curve; as a rule, active = well fitted curve in the direction sought with a large enough effect; inconclusive = small, poorly fitted or top-dose-only effect, or another doubt; inactive = no such curve, though single readings can be large; an effect the other way counts as inactive or inconclusive.
# How the values were obtained:
# [1] = target: Aldehyde dehydrogenase, mitochondrial (Homo sapiens) (UniProt P05091); assay: qHTS for Inhibitors of the Aldehyde Dehydrogenase Family (ALDH2) Primary screen (AID 2061308); conditions: ALDH2 enzyme inhibition qHTS, 1536-well; series mostly up to 56 µM; note: nearly all actives have a fitted effect of over 55% in size
# [2] = target: Retinaldehyde dehydrogenase 3 (Homo sapiens) (UniProt P47895); assay: qHTS for Inhibitors of the Aldehyde Dehydrogenase Family (ALDH1A3) Primary screen (AID 2061315); conditions: ALDH inhibition qHTS; series mostly up to 56 µM
SMILES,Potency [1],Potency [2]
CC(C)(C)NS(=O)(=O)c1cccc(-c2nnc(SCC(=O)Nc3ccc(C(=O)O)cc3)n2-c2ccc(F)cc2)c1,inactive,inactive
CC1=CCC(O)C2(C)CCC3C(C)C(=O)OC3C12 (centres undefined),inactive,inactive
Cc1ccc2oc(NC3=NC4(CCCC4)C4=C(CCCC4=O)N3)nc2c1,inactive,inactive
CC(O)(C(=O)C1CC1(CO)COC1OC(CO)C(O)C(O)C1O)C1C(O)CC2C3CC=C4CC(O)CC(O)C4(C)C3C(O)CC21C (centres undefined),inactive,inactive
O=C(OCC#CCSc1nnc(-c2cccs2)o1)c1ccc(F)cc1,inactive,inactive
COc1ccc(C2=Nn3c(nnc3-c3ccccc3O)SC2)cc1OC,inactive,inactive
CN(C(=O)Nc1ccc2ccccc2c1)c1nnc(-c2ccncc2)s1,inactive,inactive
c1nc(N2CCNCC2)c2cc(-c3ccc4c(c3)OCO4)ccc2n1,inactive,inactive
Cc1cc(NS(=O)(=O)c2ccc(NC(=O)Cc3cccc4ccccc34)cc2)no1,inactive,inactive
COC(=O)C1=CO[C@@H](O[C@@H]2O[C@H](CO)[C@@H](O)[C@H](O)[C@H]2O)[C@H]2[C@@H]1[C@H](O)[C@H](O)[C@]2(C)O,inactive,inactive
Cc1ccnc(NC(=S)N2CC3CN(c4ccc(Cl)cc4C(F)(F)F)CC3C2)c1 (centres undefined),inactive,inactive
CC(C)n1nc(Cc2cccc3ccccc23)c2c(N)ncnc21,inactive,inactive
Cc1cc(N[S+](=O)([O-])c2cc3c(cc2Cl)NC(=O)CO3)ccc1Br,inactive,inactive
COc1ccc(S(=O)(=O)N2CCN(S(=O)(=O)c3c(F)cccc3F)CC2)cc1,inactive,inactive
CC1=C(C(=O)c2ccccc2)C(c2ccccc2Cl)N=C(Nc2nc3ccccc3o2)N1 (centres undefined),inactive,inactive
Cc1cccc(-n2cnc3cc(C(=O)N4CC(C)CC(C)C4)ccc32)c1 (centres undefined),inactive,inactive
Cc1ccc(NS(=O)(=O)c2cc3c(cc2N(C)CCN(C)C)NC(=O)CC3)cc1C,inactive,inactive
CCN(Cc1sccc1C)c1ncnc2ccc(-c3ccc4c(c3)OCO4)cc12,inactive,inactive
COc1ccc(O[C@@H]2O[C@H](CO)[C@H](O)[C@H](O)[C@H]2O)cc1,inactive,inactive

SMILES,Potency [1],Potency [2]
Cc1cc2c(s1)c1c(C)nn(Cc3ccc(F)cc3)c(=O)c1n2C,inactive,inactive
CC(C)CN1CCN(C(=O)COC(=O)c2ccc(S(C)(=O)=O)c([N+](=O)[O-])c2)CC1,inactive,inactive
Fc1ccc(-c2ccc(Nc3nc(-c4ccncc4)nc4ccccc34)cc2F)c(Cl)c1,inactive,inactive
COc1c2c(c(C)c3c1C(=O)OC3)OC1(C)CC(O)C3(O)C(C)(C)OC(=O)CCC3(C)C1C2 (centres undefined),inactive,inactive
NC1(C(=O)NC(CCO)c2ccc(Cl)cc2)CCN(c2ncnc3[nH]ccc23)CC1 (centres undefined),inactive,inactive
O=C(Nc1nc(-c2ccccc2)cs1)c1ccncc1NS(=O)(=O)c1ccc(-c2ccccc2)cc1,inactive,inactive
Cn1nnnc1Sc1ncnc2scc(-c3cccs3)c12,inactive,inactive
O=[S+]([O-])(c1ccc2nsnc2c1)N1CCN([S+](=O)([O-])c2c(F)cccc2F)CC1,inactive,inactive
N#Cc1ccc(Nc2ncc(-c3cccc4ccccc34)o2)cc1,inactive,inactive
Cc1cc(NS(=O)(=O)C2CCN(C(=O)Cc3ccc(Cl)c(Cl)c3)CC2)no1,inactive,inactive
CC1CCC2C(C)(C)C(O)CCC2(C)C12Cc1c(O)cc3c(c1O2)CN(C(CCCN=C(N)N)C(=O)O)C3=O (centres undefined),inactive,inactive
Oc1ccc(/C=C/c2ccccc2F)c2cccnc12,inactive,inactive
CCCn1c(-c2ccc(F)cc2)nc2c(NCCCCN3CCCC3)nc(C)nc21,inactive,inactive
Cc1cc(C)nc(NC(=S)N2CCN(c3nnc(C(F)(F)F)s3)CC2)c1,inactive,inactive
c1nc(NCc2ccc3c(c2)OCO3)c2cc(-c3ccc4c(c3)OCCO4)ccc2n1,inactive,inactive
CC(C)(C)OC(=O)NCC(=O)NNC(=O)c1cc2ccccc2[nH]1,inactive,inactive
C/C=C/c1ccc(O[C@@H]2O[C@H](CO)[C@@H](O)[C@H](O)[C@H]2O)c(OC)c1,inactive,inactive
Cc1noc(C)c1-c1ccc2ncnc(NCc3ccc(-c4ccccc4)cc3)c2c1,inactive,inactive
